# What was measured:
# [1] = molecular target: T1, Serine/threonine-protein kinase Nek9 (Homo sapiens) (UniProt Q8TD19); settings: at 1 µM;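 note: each value is a mean percent inhibition of NEK9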
# T1 sequence (whole entry): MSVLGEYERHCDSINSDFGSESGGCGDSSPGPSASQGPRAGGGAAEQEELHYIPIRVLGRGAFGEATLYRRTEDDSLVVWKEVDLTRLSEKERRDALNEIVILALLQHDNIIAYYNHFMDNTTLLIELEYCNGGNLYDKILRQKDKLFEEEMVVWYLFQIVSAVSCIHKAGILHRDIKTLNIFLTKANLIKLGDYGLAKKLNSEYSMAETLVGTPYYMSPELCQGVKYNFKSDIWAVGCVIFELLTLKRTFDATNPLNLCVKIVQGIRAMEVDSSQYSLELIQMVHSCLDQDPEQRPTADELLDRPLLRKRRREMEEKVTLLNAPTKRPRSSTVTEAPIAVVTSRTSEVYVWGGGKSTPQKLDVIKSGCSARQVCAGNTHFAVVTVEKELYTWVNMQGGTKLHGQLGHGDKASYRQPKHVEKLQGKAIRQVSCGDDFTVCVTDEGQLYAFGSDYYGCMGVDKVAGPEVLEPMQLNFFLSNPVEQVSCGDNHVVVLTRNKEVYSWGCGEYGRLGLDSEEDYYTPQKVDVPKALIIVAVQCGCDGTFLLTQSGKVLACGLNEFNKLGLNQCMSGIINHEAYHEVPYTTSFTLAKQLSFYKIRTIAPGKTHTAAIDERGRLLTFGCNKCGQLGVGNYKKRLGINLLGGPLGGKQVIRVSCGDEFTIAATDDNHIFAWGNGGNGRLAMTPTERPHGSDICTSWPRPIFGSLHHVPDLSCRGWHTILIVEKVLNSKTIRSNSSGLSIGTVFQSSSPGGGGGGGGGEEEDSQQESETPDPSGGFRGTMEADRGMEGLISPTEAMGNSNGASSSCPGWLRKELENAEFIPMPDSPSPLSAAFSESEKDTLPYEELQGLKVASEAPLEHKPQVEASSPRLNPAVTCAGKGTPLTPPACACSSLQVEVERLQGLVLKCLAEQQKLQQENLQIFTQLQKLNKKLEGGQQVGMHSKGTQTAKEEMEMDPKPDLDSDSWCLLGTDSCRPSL
# [2] = molecular target: Serine/threonine-protein kinase PLK1 (Homo sapiens) (UniProt P53350); settings: at 0.1 µM
# Serine/threonine-protein kinase PLK1 (Homo sapiens), sequence (P53350 whole entry): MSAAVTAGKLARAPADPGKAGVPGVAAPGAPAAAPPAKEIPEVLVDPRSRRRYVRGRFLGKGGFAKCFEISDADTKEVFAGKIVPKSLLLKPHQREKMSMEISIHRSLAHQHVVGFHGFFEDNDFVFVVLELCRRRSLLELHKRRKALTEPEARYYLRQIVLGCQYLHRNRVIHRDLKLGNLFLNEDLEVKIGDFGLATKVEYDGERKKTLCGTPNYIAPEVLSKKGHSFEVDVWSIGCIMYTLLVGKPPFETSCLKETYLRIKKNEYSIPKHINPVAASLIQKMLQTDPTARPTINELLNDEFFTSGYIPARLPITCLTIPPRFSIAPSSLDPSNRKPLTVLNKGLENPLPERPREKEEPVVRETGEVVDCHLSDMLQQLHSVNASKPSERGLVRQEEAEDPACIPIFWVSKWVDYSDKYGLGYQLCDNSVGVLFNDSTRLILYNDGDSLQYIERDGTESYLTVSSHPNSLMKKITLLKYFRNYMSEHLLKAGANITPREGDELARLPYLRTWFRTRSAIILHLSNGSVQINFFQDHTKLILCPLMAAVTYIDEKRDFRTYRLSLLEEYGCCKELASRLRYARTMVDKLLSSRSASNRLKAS
# [3] = molecular target: Serine/threonine-protein kinase PLK1 (Homo sapiens) (UniProt P53350); settings: at 1 µM
# [4] = molecular target: T2, Dual specificity protein kinase TTK (Homo sapiens) (UniProt P33981); settings: at 0.1 µM
# T2 sequence (whole entry): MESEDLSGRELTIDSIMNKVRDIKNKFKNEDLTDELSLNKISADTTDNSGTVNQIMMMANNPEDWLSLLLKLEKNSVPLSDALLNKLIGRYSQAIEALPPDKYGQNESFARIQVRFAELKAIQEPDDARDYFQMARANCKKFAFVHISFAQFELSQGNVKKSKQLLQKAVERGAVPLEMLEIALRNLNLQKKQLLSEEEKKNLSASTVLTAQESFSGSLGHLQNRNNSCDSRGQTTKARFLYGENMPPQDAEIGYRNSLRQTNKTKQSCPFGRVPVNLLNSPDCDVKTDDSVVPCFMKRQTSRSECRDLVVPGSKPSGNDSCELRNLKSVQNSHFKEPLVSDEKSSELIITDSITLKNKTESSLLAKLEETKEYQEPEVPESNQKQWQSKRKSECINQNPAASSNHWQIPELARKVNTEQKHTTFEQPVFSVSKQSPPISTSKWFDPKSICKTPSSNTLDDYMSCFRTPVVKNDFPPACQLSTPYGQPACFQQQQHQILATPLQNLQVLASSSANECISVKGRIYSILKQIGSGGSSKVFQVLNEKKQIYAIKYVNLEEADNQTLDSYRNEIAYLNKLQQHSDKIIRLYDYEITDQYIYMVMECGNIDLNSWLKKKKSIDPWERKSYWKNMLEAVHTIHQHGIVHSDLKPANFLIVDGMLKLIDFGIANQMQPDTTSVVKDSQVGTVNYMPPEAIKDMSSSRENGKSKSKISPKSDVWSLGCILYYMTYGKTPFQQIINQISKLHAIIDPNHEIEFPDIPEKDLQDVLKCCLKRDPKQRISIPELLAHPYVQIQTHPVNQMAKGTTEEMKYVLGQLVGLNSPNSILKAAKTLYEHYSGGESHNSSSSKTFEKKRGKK
# [5] = tested on: T3, Receptor-type tyrosine-protein kinase FLT3 (Homo sapiens), P36888 [D835Y]; settings: at 1 µM
# T3 sequence (whole entry): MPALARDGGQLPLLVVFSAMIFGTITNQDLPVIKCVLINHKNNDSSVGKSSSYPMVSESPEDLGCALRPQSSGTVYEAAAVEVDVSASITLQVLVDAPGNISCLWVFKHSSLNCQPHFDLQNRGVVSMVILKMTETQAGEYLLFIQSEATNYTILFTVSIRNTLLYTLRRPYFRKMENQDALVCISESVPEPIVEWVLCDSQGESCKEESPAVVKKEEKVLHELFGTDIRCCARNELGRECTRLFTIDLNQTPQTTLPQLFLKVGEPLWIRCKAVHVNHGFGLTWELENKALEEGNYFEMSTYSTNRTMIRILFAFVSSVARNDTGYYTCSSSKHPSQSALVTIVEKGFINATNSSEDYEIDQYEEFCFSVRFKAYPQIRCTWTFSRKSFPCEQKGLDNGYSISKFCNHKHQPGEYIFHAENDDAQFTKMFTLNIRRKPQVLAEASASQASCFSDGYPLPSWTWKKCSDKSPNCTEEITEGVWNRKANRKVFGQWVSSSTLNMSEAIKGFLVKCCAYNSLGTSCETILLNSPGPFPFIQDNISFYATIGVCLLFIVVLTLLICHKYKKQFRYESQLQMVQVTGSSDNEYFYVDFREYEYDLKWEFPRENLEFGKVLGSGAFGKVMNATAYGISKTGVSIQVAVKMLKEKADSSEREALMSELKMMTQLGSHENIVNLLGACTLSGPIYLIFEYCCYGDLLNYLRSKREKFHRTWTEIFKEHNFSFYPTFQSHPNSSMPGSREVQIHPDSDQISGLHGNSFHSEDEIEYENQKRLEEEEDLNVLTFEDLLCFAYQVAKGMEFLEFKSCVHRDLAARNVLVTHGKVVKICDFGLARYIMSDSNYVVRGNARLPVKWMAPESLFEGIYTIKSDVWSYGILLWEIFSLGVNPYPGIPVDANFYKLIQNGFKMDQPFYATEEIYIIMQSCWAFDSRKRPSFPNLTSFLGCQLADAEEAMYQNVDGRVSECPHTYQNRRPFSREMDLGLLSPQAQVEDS
# [6] = molecular target: Vascular endothelial growth factor receptor 3 (Homo sapiens) (UniProt P35916); settings: at 0.1 µM
# [7] = molecular target: Vascular endothelial growth factor receptor 3 (Homo sapiens) (UniProt P35916); settings: at 1 µM
# [8] = molecular target: Macrophage colony-stimulating factor 1 receptor (Homo sapiens) (UniProt P07333); settings: at 0.1 µM
# [9] = molecular target: Macrophage colony-stimulating factor 1 receptor (Homo sapiens) (UniProt P07333); settings: at 1 µM
# [10] = molecular target: Tyrosine-protein kinase Fyn (Homo sapiens) (UniProt P06241); settings: at 0.1 µM
# Tyrosine-protein kinase Fyn (Homo sapiens), sequence (P06241 2-537 limits assumed): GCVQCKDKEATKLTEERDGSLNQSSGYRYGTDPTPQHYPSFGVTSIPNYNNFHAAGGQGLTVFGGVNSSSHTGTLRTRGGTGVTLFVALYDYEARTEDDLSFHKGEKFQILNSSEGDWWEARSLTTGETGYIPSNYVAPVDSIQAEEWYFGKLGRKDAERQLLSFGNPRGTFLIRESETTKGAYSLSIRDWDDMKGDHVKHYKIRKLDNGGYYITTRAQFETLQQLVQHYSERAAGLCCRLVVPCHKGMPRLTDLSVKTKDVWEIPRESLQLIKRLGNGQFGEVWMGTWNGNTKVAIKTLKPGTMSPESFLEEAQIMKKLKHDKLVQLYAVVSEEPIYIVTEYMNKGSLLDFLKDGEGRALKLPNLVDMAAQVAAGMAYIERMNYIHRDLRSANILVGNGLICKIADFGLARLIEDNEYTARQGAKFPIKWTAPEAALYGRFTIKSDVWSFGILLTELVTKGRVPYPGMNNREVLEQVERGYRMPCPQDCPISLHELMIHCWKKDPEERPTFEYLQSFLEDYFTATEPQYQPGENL
# [11] = molecular target: Tyrosine-protein kinase Fyn (Homo sapiens) (UniProt P06241); settings: at 1 µM
# [12] = molecular target: Tyrosine-protein kinase HCK (Homo sapiens) (UniProt P08631); settings: at 0.1 µM
# Tyrosine-protein kinase HCK (Homo sapiens), sequence (P08631 2-526 limits assumed): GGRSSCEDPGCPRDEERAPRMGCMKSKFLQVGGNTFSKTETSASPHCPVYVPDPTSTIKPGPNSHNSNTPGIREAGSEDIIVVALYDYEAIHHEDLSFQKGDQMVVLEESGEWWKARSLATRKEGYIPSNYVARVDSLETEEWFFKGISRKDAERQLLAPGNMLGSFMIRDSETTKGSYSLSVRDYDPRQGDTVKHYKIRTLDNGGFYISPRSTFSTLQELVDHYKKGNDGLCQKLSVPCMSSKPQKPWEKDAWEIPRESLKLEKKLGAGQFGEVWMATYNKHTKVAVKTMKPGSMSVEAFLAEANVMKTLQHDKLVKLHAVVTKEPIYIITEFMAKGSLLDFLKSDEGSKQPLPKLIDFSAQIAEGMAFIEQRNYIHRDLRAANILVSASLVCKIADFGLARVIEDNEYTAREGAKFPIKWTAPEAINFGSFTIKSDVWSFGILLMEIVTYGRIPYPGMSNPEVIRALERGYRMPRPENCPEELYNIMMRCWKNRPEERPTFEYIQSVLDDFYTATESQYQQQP
# [13] = molecular target: Tyrosine-protein kinase HCK (Homo sapiens) (UniProt P08631); settings: at 1 µM
# [14] = molecular target: Insulin-like growth factor 1 receptor (Homo sapiens) (UniProt P08069); settings: at 0.1 µM
# Insulin-like growth factor 1 receptor (Homo sapiens), sequence (P08069 31-736 limits assumed): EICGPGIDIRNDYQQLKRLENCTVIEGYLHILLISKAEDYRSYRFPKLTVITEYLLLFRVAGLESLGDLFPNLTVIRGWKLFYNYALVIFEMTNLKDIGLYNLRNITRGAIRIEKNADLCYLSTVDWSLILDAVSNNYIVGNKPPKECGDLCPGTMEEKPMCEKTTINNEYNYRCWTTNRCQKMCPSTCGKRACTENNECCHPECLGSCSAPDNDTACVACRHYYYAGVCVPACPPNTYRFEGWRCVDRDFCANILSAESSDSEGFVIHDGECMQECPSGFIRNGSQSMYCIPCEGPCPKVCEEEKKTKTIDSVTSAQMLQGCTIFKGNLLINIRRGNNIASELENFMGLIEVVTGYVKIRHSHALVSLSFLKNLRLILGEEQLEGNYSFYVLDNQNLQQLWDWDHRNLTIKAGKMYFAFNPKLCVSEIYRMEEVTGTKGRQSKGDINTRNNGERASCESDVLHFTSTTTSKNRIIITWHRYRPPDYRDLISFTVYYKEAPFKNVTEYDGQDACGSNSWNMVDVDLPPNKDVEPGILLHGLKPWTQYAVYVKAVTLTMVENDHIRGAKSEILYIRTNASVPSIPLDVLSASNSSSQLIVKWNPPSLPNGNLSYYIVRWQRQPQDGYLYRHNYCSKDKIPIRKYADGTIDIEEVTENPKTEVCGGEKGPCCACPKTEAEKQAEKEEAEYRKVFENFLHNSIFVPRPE
# Insulin-like growth factor 1 receptor (Homo sapiens), sequence (P08069 741-1367 limits assumed): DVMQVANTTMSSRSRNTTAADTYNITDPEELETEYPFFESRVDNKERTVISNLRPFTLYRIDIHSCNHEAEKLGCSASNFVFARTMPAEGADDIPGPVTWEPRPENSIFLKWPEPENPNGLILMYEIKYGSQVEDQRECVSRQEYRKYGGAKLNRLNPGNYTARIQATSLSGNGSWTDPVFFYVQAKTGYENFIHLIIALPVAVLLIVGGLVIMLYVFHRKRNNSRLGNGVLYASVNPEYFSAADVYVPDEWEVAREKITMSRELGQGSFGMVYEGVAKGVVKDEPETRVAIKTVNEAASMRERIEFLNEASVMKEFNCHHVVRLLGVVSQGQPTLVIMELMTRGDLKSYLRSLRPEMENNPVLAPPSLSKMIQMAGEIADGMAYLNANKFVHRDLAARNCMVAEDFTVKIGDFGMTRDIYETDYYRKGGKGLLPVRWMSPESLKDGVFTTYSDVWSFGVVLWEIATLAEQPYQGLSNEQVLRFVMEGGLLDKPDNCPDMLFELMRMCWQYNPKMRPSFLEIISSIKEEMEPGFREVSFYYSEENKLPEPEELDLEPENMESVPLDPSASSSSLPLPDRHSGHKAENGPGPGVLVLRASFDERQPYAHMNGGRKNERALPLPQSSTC
# [15] = molecular target: Insulin-like growth factor 1 receptor (Homo sapiens) (UniProt P08069); settings: at 1 µM
# [16] = molecular target: Insulin receptor (Homo sapiens) (UniProt P06213); settings: at 0.1 µM
# Insulin receptor (Homo sapiens), sequence (P06213 28-758 limits assumed): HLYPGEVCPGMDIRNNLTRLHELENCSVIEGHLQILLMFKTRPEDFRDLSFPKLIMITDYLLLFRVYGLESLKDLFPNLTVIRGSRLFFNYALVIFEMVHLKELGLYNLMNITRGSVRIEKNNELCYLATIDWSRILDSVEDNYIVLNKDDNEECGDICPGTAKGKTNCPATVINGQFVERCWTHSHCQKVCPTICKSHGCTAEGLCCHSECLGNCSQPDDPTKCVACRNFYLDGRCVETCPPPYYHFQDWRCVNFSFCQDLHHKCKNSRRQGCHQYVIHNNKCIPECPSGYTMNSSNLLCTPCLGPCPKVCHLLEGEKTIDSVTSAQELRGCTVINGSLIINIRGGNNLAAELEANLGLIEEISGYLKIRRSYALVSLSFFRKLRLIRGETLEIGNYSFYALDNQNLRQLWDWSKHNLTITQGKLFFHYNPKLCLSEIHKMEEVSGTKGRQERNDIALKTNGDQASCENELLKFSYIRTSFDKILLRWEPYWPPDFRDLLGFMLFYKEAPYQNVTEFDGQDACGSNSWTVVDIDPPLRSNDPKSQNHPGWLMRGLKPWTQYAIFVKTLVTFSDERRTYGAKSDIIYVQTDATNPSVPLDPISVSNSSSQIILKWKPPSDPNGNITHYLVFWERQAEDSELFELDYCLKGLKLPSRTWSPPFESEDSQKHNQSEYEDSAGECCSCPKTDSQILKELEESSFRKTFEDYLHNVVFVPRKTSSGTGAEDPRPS
# Insulin receptor (Homo sapiens), sequence (P06213 763-1382 limits assumed): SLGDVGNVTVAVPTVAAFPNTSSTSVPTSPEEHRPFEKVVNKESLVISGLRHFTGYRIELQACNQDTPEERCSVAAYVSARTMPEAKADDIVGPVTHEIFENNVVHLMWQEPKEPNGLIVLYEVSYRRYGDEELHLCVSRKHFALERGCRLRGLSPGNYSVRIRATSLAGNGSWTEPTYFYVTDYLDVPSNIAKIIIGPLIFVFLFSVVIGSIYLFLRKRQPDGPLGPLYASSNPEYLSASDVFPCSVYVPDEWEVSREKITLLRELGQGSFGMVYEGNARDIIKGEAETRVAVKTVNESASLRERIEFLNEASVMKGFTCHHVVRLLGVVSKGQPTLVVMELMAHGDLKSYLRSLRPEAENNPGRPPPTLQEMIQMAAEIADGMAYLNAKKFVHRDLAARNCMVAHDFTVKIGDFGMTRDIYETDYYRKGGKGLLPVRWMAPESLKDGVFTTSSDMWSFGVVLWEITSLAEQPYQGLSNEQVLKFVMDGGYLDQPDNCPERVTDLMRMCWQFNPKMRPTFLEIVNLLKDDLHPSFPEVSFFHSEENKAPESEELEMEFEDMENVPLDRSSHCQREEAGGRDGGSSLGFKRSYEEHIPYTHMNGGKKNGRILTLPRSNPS
# [17] = molecular target: Insulin receptor (Homo sapiens) (UniProt P06213); settings: at 1 µM
# [18] = molecular target: Insulin receptor-related protein (Homo sapiens) (UniProt P14616); settings: at 0.1 µM
# [19] = molecular target: Insulin receptor-related protein (Homo sapiens) (UniProt P14616); settings: at 1 µM
# [20] = molecular target: T4, Tyrosine-protein kinase ITK/TSK (Homo sapiens) (UniProt Q08881); settings: at 0.1 µM;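 note: mean percent inhibition of ITK from the GSK PKIS screen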
# T4 sequence (whole entry): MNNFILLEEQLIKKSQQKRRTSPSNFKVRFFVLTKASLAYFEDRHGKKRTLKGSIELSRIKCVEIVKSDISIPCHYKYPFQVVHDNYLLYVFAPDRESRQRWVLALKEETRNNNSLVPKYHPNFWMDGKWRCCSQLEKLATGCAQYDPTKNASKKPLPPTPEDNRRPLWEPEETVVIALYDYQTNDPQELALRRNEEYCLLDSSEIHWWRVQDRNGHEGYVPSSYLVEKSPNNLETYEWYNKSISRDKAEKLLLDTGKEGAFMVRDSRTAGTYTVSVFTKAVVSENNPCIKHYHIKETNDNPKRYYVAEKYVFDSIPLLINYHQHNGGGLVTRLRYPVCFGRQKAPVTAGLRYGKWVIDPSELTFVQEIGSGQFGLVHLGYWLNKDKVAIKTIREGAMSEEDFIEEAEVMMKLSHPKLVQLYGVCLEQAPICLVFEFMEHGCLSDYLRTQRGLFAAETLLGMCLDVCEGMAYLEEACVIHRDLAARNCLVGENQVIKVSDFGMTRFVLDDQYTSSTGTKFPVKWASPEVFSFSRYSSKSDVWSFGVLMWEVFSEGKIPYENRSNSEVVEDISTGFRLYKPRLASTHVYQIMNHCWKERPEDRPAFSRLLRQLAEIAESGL
SMILES,inhibition [1],inhibition [2],inhibition [3],inhibition [4],inhibition [5],inhibition [6],inhibition [7],inhibition [8],inhibition [9],inhibition [10],inhibition [11],inhibition [12],inhibition [13],inhibition [14],inhibition [15],inhibition [16],inhibition [17],inhibition [18],inhibition [19],inhibition [20]
NC(=O)c1ccc2c(-c3ccnc(NCCCO)n3)c(-c3ccc(F)cc3)nn2c1,5.15%,3.87%,4.03%,14%,-0.97%,2.83%,1.06%,5.2%,8.64%,2.14%,5.23%,7.1%,15.6%,3.95%,6.12%,10.3%,6.62%,4.18%,4.01%,1.32%
O=C(O[C@H]1CN[C@H](C#Cc2cc3ncnc(Nc4ccc5c(ccn5Cc5cc(F)ccc5F)c4)c3s2)C1)N1CCOCC1,12.3%,4.51%,10.8%,11%,-1.27%,4.34%,4.77%,2.09%,15.5%,4.48%,0.77%,4.89%,8.93%,2.56%,2.8%,6.64%,2.68%,1.67%,2.01%,1.67%
CCn1c(-c2nonc2N)nc2cncc(C(=O)NCCNC)c21,11.9%,6.23%,5.87%,9.43%,3.12%,1.03%,3.05%,-0.11%,3.41%,2.35%,2%,4.96%,6.37%,1.12%,5.76%,5.87%,15.3%,3.26%,5.53%,-0.27%
CS(=O)(=O)Nc1ccc(-c2cc(-c3ccccc3)cc(C(N)=O)c2N)cc1,1.82%,0.78%,3.05%,3.79%,-1.74%,11.7%,14.7%,1.42%,9.05%,1.39%,-0.83%,2.58%,4.51%,15.8%,8.99%,4.43%,3.29%,-1.45%,0.85%,0.8%

# Source: ChEMBL document CHEMBL1961873, “Compounds: GSK PKIS; Assays: Nanosyn kinase panel” (2012)
